This excerpt belongs to a sample that is enriched for hits.
ER stress surv: protection against thapsigargin ER stress killing – CSM14.1 cells, ATP luminescence, primary screen; CSM14.1 thapsigargin ER stress survival; relative survival (cellular ATP), % at 15 µg/mL (by protocol); 48,000 tested, 0.33% active;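 active = survival measured by cellular ATP above 50% at 15 µg/ml in the first screen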;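 note: cell death triggered by about 15 µM thapsigargin; ATP read 24 h after thapsigargin was added; plate controls were thapsigargin with DMSO for no effect and DMSO without thapsigargin for full effect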
Numbers without * were called inactive.

SMILES	ER stress surv
C=CCN(CC=C)C(=O)COc1ccccc1	2
O=C(c1cccc(Cl)c1)N1CCN(c2cccc(Cl)c2)CC1	8
COc1ccc(C2CC(=O)C3=C(C2)Nc2ccccc2NC3c2ccc(OC)c(OC)c2)cc1 (stereo unspecified)	12
COc1ccc(C2Nc3ccccc3NC3=C2C(=O)CC(c2ccccc2)C3)c(OC)c1 (stereo unspecified)	7
CCOc1cc(/C=C2/SC(=S)N(C)C2=O)ccc1OCCOc1ccccc1C	2
CC1(O)CC(=O)C(C(=O)c2ccccc2)C(c2ccc([N+](=O)[O-])cc2)C1C(=O)c1ccccc1 (stereo unspecified)	-3
Cc1ccc(C(=O)Nc2sc3c(c2C(N)=O)CCCCCC3)cc1	-6
CC(NC(=O)c1ccccc1)C12CC3CC(CC(C3)C1)C2 (stereo unspecified)	1
COc1ccc(-c2cc(C(=O)Nc3c(C)cccc3C)c3ccccc3n2)c(OC)c1	7
COc1ccc(OC)c(-c2nc(-c3ccccc3)c(-c3cccs3)[nH]2)c1	7
CC1CCN(CCOCCOc2cccc3ccccc23)CC1	-4
Cc1cccc(CN2CCN(C(=O)c3ccc([N+](=O)[O-])cc3)CC2)c1	4
COc1ccc(/C=C(/c2ccccc2)c2nc3ccccc3[nH]2)cc1	51*
CN1C(=O)NC(=O)/C(=C/c2cccn2-c2cccc([N+](=O)[O-])c2)C1=O	4
Cc1cc(=O)oc2cc(OC(=O)C(c3ccccc3)c3ccccc3)ccc12	10
COc1ccc(C2C(C(=O)c3ccccc3)C(=O)CC(C)(O)C2C(=O)c2ccccc2)cc1 (stereo unspecified)	58*
COc1ccc(/C=N/Nc2nc3cc(C)ccc3cc2C)cc1OC	3
COc1ccc(C2CC(=O)C3=C(C2)Nc2ccccc2NC3c2ccc(Br)s2)cc1 (stereo unspecified)	85*
CCC(=O)N1c2ccccc2NC2=C(C(=O)CC(c3ccccc3)C2)C1c1ccc(F)cc1 (stereo unspecified)	106*
CCN=C(Nc1ccc2c(c1)OCO2)SC1CC(=O)N(c2ccc(Br)cc2)C1=O (stereo unspecified)	4
O=C(Nc1ccc(Cl)c(Cl)c1)Nc1nnc(-c2ccccc2F)s1	2
C=CCn1c(SCC(=O)Nc2ccccc2OC)nc(O)c(Cc2ccccc2)c1=O	-1
CN1CCN(C(=O)c2nn3c(C(F)(F)F)c4c(nc3c2Cl)-c2ccccc2CC4)CC1	0
COc1cc(OC)c(OC)cc1CN1CCN(C(=O)c2ccc(OC)c(OC)c2)CC1	2
Cc1ccc(C23CC4CC(CC(NC(=O)Nc5ccccn5)(C4)C2)C3)cc1	-3
SMILES	ER stress surv
COc1ccc(C(=O)N/C(=C\c2ccccc2)C(=O)NCCCN(C)C)cc1	-1
COc1ccc(C2Nc3ccccc3NC3=C2C(=O)CC(c2ccccc2)C3)cc1 (stereo unspecified)	22
COc1ccc(CN2CCN(C(=O)c3ccc(-c4ccccc4)cc3)CC2)c(OC)c1	129*
O=C1NC(=O)N(c2ccc(Cl)cc2)C(=O)/C1=C/c1ccsc1	10
COc1ccc(C2CC(=O)C3=C(C2)Nc2ccccc2NC3c2ccncc2)cc1OC (stereo unspecified)	6
CCOc1ccccc1NC(=O)c1c(NC(=O)c2ccccc2F)sc2c1CCCCC2	12
CCSc1nc(N)c2c3c(sc2n1)COC(C)(CC)C3 (stereo unspecified)	3
COc1ccc(CCN=CC2=C(O)CC(c3ccccc3)CC2=O)cc1OC (stereo unspecified)	8
O=C(N/N=C/c1ccc(Cl)c([N+](=O)[O-])c1)/C(=C\c1ccc2c(c1)OCO2)NC(=O)c1ccccc1	81*
CN(C)CCN(Cc1ccccc1)c1ccnc(N(C)C)c1C#N	-4
CCc1ccc(-c2cc(C(=O)NC3CC3)c3ccccc3n2)cc1	-4
O=C(Nc1ccccc1Cl)c1ccccc1C(F)(F)F	1
COc1ccc(C(=O)N/C(=C/c2ccc(Br)cc2)c2nc3ccccc3[nH]2)cc1	6
Cc1ccc2c(c1)NC(c1ccc3c(c1)OCO3)C1=C(CC(c3ccccc3)CC1=O)N2 (stereo unspecified)	92*
CCCOC(=O)c1ccc(NC(=O)c2cc(Br)ccc2OC)cc1	5
CC1(C)CC(=O)C=C(/C=C/c2ccc(N3N=N3)cc2)C1	-2
COc1ccc(C2CC(=O)C3=C(C2)Nc2ccccc2NC3c2ccccc2C(F)(F)F)cc1OC (stereo unspecified)	124*
COc1ccc(C2CC(=O)C3=C(C2)Nc2ccccc2NC3c2ccc(C)c([N+](=O)[O-])c2)cc1OC (stereo unspecified)	4
COc1cccc(-c2nc(-c3cccnc3)no2)c1	-6
CCn1c2ccccc2c2cc(CN3CCN(Cc4ccc(OC)c(OC)c4OC)CC3)ccc21	-4
COc1ccc(C(=O)N2CCN(Cc3ccccc3)CC2)c(OC)c1	-2
Cc1c(C(=O)Nc2cccc(S(N)(=O)=O)c2)oc2ccc(Cl)cc12	-2
Cc1ccc(S(=O)(=O)c2c(N)n(CCO)c3nc4ccccc4nc23)cc1	-2
CCC(=O)N1c2ccccc2NC2=C(C(=O)CC(C)(C)C2)C1c1ccc(C#N)cc1 (stereo unspecified)	-3
Cc1ccc(C2Nc3ccccc3NC3=C2C(=O)CC(c2ccc(Cl)cc2)C3)cc1 (stereo unspecified)	4
SMILES	ER stress surv
Cc1cccc(NC(=O)Cc2ccccc2)c1	-6
COC(=O)c1ccc(/C=C2\C(=O)NC(=O)N(c3cccc(Br)c3)C2=O)cc1	4
CCCOc1ccc(C2Nc3ccccc3NC3=C2C(=O)CC(c2ccc(OC)c(OC)c2)C3)cc1 (stereo unspecified)	103*
O=C1C(=O)N(c2nc3ccccc3s2)C(c2cccc([N+](=O)[O-])c2)/C1=C(/O)c1ccccc1 (stereo unspecified)	-4
CSc1ccc(C2Nc3ccccc3NC3=C2C(=O)CC(c2ccc4c(c2)OCO4)C3)cc1 (stereo unspecified)	-3
Cc1cccc(NC(=O)c2c(NC(=O)c3ccc([N+](=O)[O-])cc3)sc3c2CCCC3)c1	8
O=C(Nc1cccc2ccccc12)C1C2CCC3C(CCC21)C3(Cl)Cl (stereo unspecified)	2
C=C(C)CNC(=S)NNC(=O)c1cccc(C)c1	11
CCn1c2ccccc2c2cc(C3C(C(=O)OCC4CCCO4)=C(C)NC4=C3C(=O)CCC4)ccc21 (stereo unspecified)	96*
CC1(C)CC(=O)C2=C(C1)Nc1ccccc1N(C(=O)c1ccccc1)C2c1ccc(C#N)cc1 (stereo unspecified)	16
COc1ccc(C2Nc3ccccc3NC3=C2C(=O)CC(C)(C)C3)cc1OCc1ccccc1 (stereo unspecified)	7
CCn1c2ccccc2c2cc(CN3CCN(C(=O)c4ccc([N+](=O)[O-])cc4)CC3)ccc21	91*
O=C1c2cccc([N+](=O)[O-])c2C(=O)N1c1ccncc1	-6
O=C(c1ccc([N+](=O)[O-])cc1)N1CCN(Cc2cccc(Oc3ccccc3)c2)CC1	69*
COc1ccc(C2CC(=O)C3=C(C2)Nc2ccccc2NC3c2cccc(O)c2)cc1 (stereo unspecified)	-4
CCn1c2ccccc2c2cc(CN3CCN(C(=O)c4ccc(OC)c(OC)c4)CC3)ccc21	122*
O=C(Nc1cccc2ccccc12)C1OC2OC3(CCCCC3)OC2C2OC3(CCCCC3)OC12 (stereo unspecified)	115*
COCCNC(=O)/C(=C/c1ccc(C(C)C)cc1)NC(=O)c1ccccc1	2
CCOc1ccc(-c2csc(/C(C#N)=C\Nc3ccc(F)cc3)n2)cc1	6

Source: PubChem (Sanford-Burnham Center for Chemical Genomics)
